The record followed here is PubChem BioAssay (NCI).

About 83,000 compounds went through this panel and 20% of them were active in at least one assay; those are over-represented in the sample as a whole.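 48-hour exposure, single concentration, 96-well plates; percent growth endpoint where 0 means no net growth. Active: below 10.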 Active and inactive are the calls of the source.

In the first test the test system is SN12C renal. The test can be described thus: NCI-60 one-dose screen, 48 h (100 = growth as untreated, 0 = no growth, -100 = all killed). The note with it: 10 µM unless noted.
For `Cc1ccc(S(=O)(=O)c2nc(S(=O)(=O)c3ccc(C)cc3)c(Cl)s2)cc1`, the growth was -20.5% (active).
The same measure, in the same setting: to `CCCCSc1nc(Nc2ccc(C(C)=O)cc2)c(C#N)c(-c2ccc(OC)cc2)n1` belongs 27.9% (inactive); to `Cc1cccc(Nc2nc3ccccc3nc2/C=C/c2ccc(F)cc2)c1`, 90.9% (inactive); to `Cc1cccc(NC(=O)CN2CCN(c3ncnc4c3cnn4-c3ccccc3)CC2)c1`, 83.4% (inactive).
On the same count and under the same terms, to `Cn1cc(-c2cc3nc(-c4c[nH]c5ccc(Br)cc45)cc(N)n3n2)c2ccccc21` belongs -73% (active).
Consider `C#CCOc1ccc(/C=N/Nc2nc(-c3cc4cc(OC)ccc4oc3=O)cs2)cc1OC`, for which the growth is 42.3% (inactive).
On the same count and under the same terms, to `CC1(C)CC[C@]2(C(=O)O)CC[C@]3(C)C(=CCC4[C@@]5(C)C[C@@H](O)[C@@H]6OC(c7ccc(F)cc7)OC[C@@]6(C)C5CC[C@]43C)C2C1` (stereo not given in full) belongs 31.8% (inactive); to `Cc1ccc(C(=O)NN2C(=O)/C(=C/C=C/c3ccc([N+](=O)[O-])o3)SC2=S)cc1`, -89.3% (active).
Regarding `CN(C)c1nc(NCCNS(=O)(=O)c2ccc(C3=Nc4c(N)nc(N)nc4NC(c4ccc(C(F)(F)F)cc4)C3)cc2)nc(Nc2ccc(F)cc2)n1` (stereo not given), the growth was 30.8% (inactive).
The same measure, in the same setting: the value for `O=C(CSc1nc2ccccc2c(=O)[nH]1)NCCN1CCCCC1` was 96.4% (inactive).
With `Cn1cc(-c2nnc(N)nc2-c2c[nH]c3ccc(Br)cc23)c2cc(Br)cnc21`, the growth is 63% (inactive).
The same measure, in the same setting: to `O=C(O)Cn1c(O)c(/C=C2/C=c3cc4c(cc3=NC2=O)OCCO4)sc1=S` belongs 97.5% (inactive); to `Cc1ccc(-c2nc(C#N)c(S(=O)(=O)N3CCN(S(=O)(=O)c4ccccc4)CC3)o2)cc1`, 3.58% (active); to `COc1cccc(-c2nc(Nc3ccc(S(N)(=O)=O)cc3)c3ccccc3n2)c1`, 44.6% (inactive).
On the same count and under the same terms, to `CNS(=O)(=O)c1ccc(Nc2ccc(C(F)(F)F)cc2)c(-c2cn(C)cn2)c1` belongs 41.9% (inactive).
The same measure, in the same setting: the value for `CCS(=O)(=O)N1CCCC(C(=O)Nc2nc3ccc(NC(=O)c4ccc(F)c(OC)c4F)cc3s2)C1` (stereo not given) was 83.7% (inactive); that for `C#CCOc1cc(N(CC)CC)ccc1C(C(=O)NC(C)(C)C)N(C(=O)C1CCc2cc(F)ccc2O1)c1cc(C)cc(C)c1` (stereo not given) was 30.9% (inactive).
In the case of `C#CCOc1ccc(/C=N/Nc2nc(-c3ccc(Cl)cc3)cs2)cc1OC`, the growth is 67.7% (inactive).
As to `O=C(COc1ccc2c(c1)CCCC(=O)N2)NCc1ccccc1`, the growth was 108% (inactive).
The same measure, in the same setting: to `CN(C)c1nc(NCCNS(=O)(=O)c2ccc(C3=Nc4c(N)nc(N)nc4NC(c4ccccc4)C3)cc2)nc(Nc2ccc(F)cc2)n1` (stereo not given) belongs 37.8% (inactive).
On the same count and under the same terms, to `Cc1cccc(-c2nc(Nc3ccc(C)c(S(N)(=O)=O)c3)c3ccccc3n2)c1` belongs 29.8% (inactive); to `COC(=O)C[C@](O)(CCCC(C)(C)O)C(=O)O[C@H]1C(OC)=C[C@@]23CCCN2CCc2cc4c(cc2[C@@H]13)OCO4`, -11.3% (active); to `CC1(C)CC[C@]2(C(=O)O)CC[C@]3(C)C(=CCC4[C@@]5(C)C[C@@H](O)[C@@H]6OC(c7ccco7)OC[C@@]6(C)C5CC[C@]43C)C2C1` (stereo not given in full), 20% (inactive).
In the case of `Cn1cc(-c2cc3nc(-c4c[nH]c5ccc(Cl)cc45)cc(N)n3n2)c2ccccc21`, the growth is -65.9% (active).
On the same count and under the same terms, to `COc1cc2nc(SCc3ccccc3)n(-c3ccc(Cl)cc3)c(=O)c2cc1OC` belongs -11.3% (active); to `Cc1cccc(-c2nc(Nc3cccc(S(N)(=O)=O)c3)c3ccccc3n2)c1`, 51.7% (inactive).
Still for that read-out and setting: to `CCN(CC)c1ccc(/C=N/Nc2nc(-c3ccc(C)cc3)cs2)c(O)c1` belongs 99.7% (inactive).

For a further test, the system named is UO-31 renal. Described as above. Particulars: 10 µM unless noted.
Consider `Cc1ccc(S(=O)(=O)c2nc(S(=O)(=O)c3ccc(C)cc3)c(Cl)s2)cc1`, for which the growth is -6.4% (active).
The same measure, in the same setting: to `CCCCSc1nc(Nc2ccc(C(C)=O)cc2)c(C#N)c(-c2ccc(OC)cc2)n1` belongs 14.5% (inactive); to `CCOC(=O)C1=C(N)N(c2ccccc2)C2=C(C(=O)CC(C)(C)C2)C1c1ccc([N+](=O)[O-])cc1` (stereo not given), 95.7% (inactive); to `Cc1cccc(Nc2nc3ccccc3nc2/C=C/c2ccc(F)cc2)c1`, 67.9% (inactive).
For `Cc1cccc(NC(=O)CN2CCN(c3ncnc4c3cnn4-c3ccccc3)CC2)c1`, the growth is 54.9% (inactive).
Still for that read-out and setting: the value for `Cn1cc(-c2cc3nc(-c4c[nH]c5ccc(Br)cc45)cc(N)n3n2)c2ccccc21` was -97.7% (active).
For `C#CCOc1ccc(/C=N/Nc2nc(-c3cc4cc(OC)ccc4oc3=O)cs2)cc1OC`, the growth is 87.7% (inactive).
Same read-out and setting: the value for `CC1(C)CC[C@]2(C(=O)O)CC[C@]3(C)C(=CCC4[C@@]5(C)C[C@@H](O)[C@@H]6OC(c7ccc(F)cc7)OC[C@@]6(C)C5CC[C@]43C)C2C1` (stereo not given in full) was 25.6% (inactive).
Same read-out and setting: to `O=C(NN1C(=O)/C(=C/C=C/c2ccc([N+](=O)[O-])o2)SC1=S)c1cccc(O)c1` belongs -98.6% (active).
On the same count and under the same terms, the value for `Cc1ccc(C(=O)NN2C(=O)/C(=C/C=C/c3ccc([N+](=O)[O-])o3)SC2=S)cc1` was -100% (active); that for `N/C(=N\c1nc2ccccc2s1)NC(=O)Nc1c(Cl)cccc1Cl` was 47.6% (inactive).
`O=C(CN1C(=O)/C(=C/c2ccccc2Cl)SC1=S)N1CCOCC1`: the growth is 66.5% (inactive).
Consider `CN(C)c1nc(NCCNS(=O)(=O)c2ccc(C3=Nc4c(N)nc(N)nc4NC(c4ccc(C(F)(F)F)cc4)C3)cc2)nc(Nc2ccc(F)cc2)n1` (stereo not given), for which the growth was 84.7% (inactive).
The same measure, in the same setting: to `O=C(CSc1nc2ccccc2c(=O)[nH]1)NCCN1CCCCC1` belongs 78.6% (inactive); to `Cn1cc(-c2nnc(N)nc2-c2c[nH]c3ccc(Br)cc23)c2cc(Br)cnc21`, 42.4% (inactive); to `O=C(O)Cn1c(O)c(/C=C2/C=c3cc4c(cc3=NC2=O)OCCO4)sc1=S`, 89.9% (inactive).
On the same count and under the same terms, to `N/C(=N\c1nc2ccccc2s1)NC(=O)Nc1ccc(Cl)cc1Cl` belongs -93% (active); to `Cc1ccc(-c2nc(C#N)c(S(=O)(=O)N3CCN(S(=O)(=O)c4ccccc4)CC3)o2)cc1`, -67.7% (active); to `COc1cccc(-c2nc(Nc3ccc(S(N)(=O)=O)cc3)c3ccccc3n2)c1`, 17.4% (inactive).
Regarding `COc1ccc(/C=C/c2nc3ccccc3n3c(-c4ccc(Cl)cc4)nnc23)cc1`, the growth was 66.4% (inactive).
On the same count and under the same terms, the value for `CNS(=O)(=O)c1ccc(Nc2ccc(C(F)(F)F)cc2)c(-c2cn(C)cn2)c1` was 9.13% (active); that for `CCS(=O)(=O)N1CCCC(C(=O)Nc2nc3ccc(NC(=O)c4ccc(F)c(OC)c4F)cc3s2)C1` (stereo not given) was 54.5% (inactive); that for `C#CCOc1cc(N(CC)CC)ccc1C(C(=O)NC(C)(C)C)N(C(=O)C1CCc2cc(F)ccc2O1)c1cc(C)cc(C)c1` (stereo not given) was 23.2% (inactive).
For `C#CCOc1ccc(/C=N/Nc2nc(-c3ccc(Cl)cc3)cs2)cc1OC`, the growth is 52.5% (inactive).
Same read-out and setting: to `O=C(COc1ccc2c(c1)CCCC(=O)N2)NCc1ccccc1` belongs 84.7% (inactive); to `CN(C)c1nc(NCCNS(=O)(=O)c2ccc(C3=Nc4c(N)nc(N)nc4NC(c4ccccc4)C3)cc2)nc(Nc2ccc(F)cc2)n1` (stereo not given), 69% (inactive); to `CC1(C)CC[C@]2(C(=O)O)CC[C@]3(C)C(=CCC4[C@@]5(C)C[C@@H](O)[C@@H]6OC(c7ccccc7F)OC[C@@]6(C)C5CC[C@]43C)C2C1` (stereo not given in full), 4% (active).
Still for that read-out and setting: to `Cc1cccc(-c2nc(Nc3ccc(C)c(S(N)(=O)=O)c3)c3ccccc3n2)c1` belongs 25.2% (inactive); to `COC(=O)C[C@](O)(CCCC(C)(C)O)C(=O)O[C@H]1C(OC)=C[C@@]23CCCN2CCc2cc4c(cc2[C@@H]13)OCO4`, 30.6% (inactive); to `Cn1cc(-c2cc(N)n3nc(-c4cn(C)c5ccccc45)cc3n2)c2cc(Cl)ccc21`, -88.5% (active).
Still for that read-out and setting: the value for `CC1(C)CC[C@]2(C(=O)O)CC[C@]3(C)C(=CCC4[C@@]5(C)C[C@@H](O)[C@@H]6OC(c7ccco7)OC[C@@]6(C)C5CC[C@]43C)C2C1` (stereo not given in full) was 22.7% (inactive); that for `Cn1cc(-c2cc3nc(-c4c[nH]c5ccc(Cl)cc45)cc(N)n3n2)c2ccccc21` was -98.6% (active); that for `COc1ccc(Cc2nn(CC(=O)N/N=C/c3ccc(F)cc3)c(=O)c3c(C)noc23)cc1` was -48% (active).
As for `COc1cc2nc(SCc3ccccc3)n(-c3ccc(Cl)cc3)c(=O)c2cc1OC`, the growth was -38.8% (active).
The same measure, in the same setting: to `Cc1cccc(-c2nc(Nc3cccc(S(N)(=O)=O)c3)c3ccccc3n2)c1` belongs 29.7% (inactive); to `COc1ccc2[nH]cc(-c3nnc(N)nc3-c3cn(C)c4ncc(Br)cc34)c2c1`, 49.4% (inactive); to `CCN(CC)c1ccc(/C=N/Nc2nc(-c3ccc(C)cc3)cs2)c(O)c1`, 83.2% (inactive).
Still for that read-out and setting: to `N/C(=N\c1nc2ccccc2s1)NC(=O)Nc1ccccc1Br` belongs 11.3% (inactive).
